Measured values published in the supplement of paper PMC10849652.
The full data set covers some 7,900 targets. This sample favours those with a hit. About 0.6% of all pairs of compound and target were hits.

Tests used:
Assay in all cases: log2 fold change, soluble protein after heating vs DMSO (PISA); higher = thermal stabilisation; K562 cells, 10 uM, 30 min; active = over 0.2 and 3.5 SD of the protein, either way, in both replicates (recomputed)
[1] = compound: NC(=O)Nc1cc(-c2cccc(F)c2)sc1C(=O)N[C@H]1CCCNC1
Outline: (§1)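 K562 cells at 2×10^6 cells/mL were given 10 μM compound for 30 min. Aliquots then went through 3 min of heating across 48°C-58°C, were pooled, and were extracted in PBS with 0.5% NP-40 at 4°C, and the supernatant after 21,000xg for 90 min was quantified by TMTpro 16plex LC-MS/MS with channel sums equalised. Thermal stability relative to control samples, from duplicates, is given as log2 fold change.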

[2] = compound: NC(=O)c1cnc(N[C@@H]2CCCC[C@@H]2N)nc1Nc1cccc(-n2nccn2)c1
Outline: as §1

[3] = compound: NC1(c2ccc(-c3nc4ccn5c(=O)[nH]nc5c4cc3-c3ccccc3)cc2)CCC1
Outline: as §1

[4] = compound: NCC(=O)Nc1ccc(-n2nc(C(F)(F)F)cc2-c2ccc3c(ccc4ccccc43)c2)cc1
Outline: as §1

entinostat = compound: Nc1ccccc1NC(=O)c1ccc(CNC(=O)OCc2cccnc2)cc1 [entinostat]
Outline: as §1

vorinostat = compound: O=C(CCCCCCC(=O)Nc1ccccc1)NO [vorinostat]
Outline: as §1

citarinostat = compound: O=C(CCCCCCNC(=O)c1cnc(N(c2ccccc2)c2ccccc2Cl)nc1)NO [citarinostat]
Outline: as §1

silmitasertib = compound: O=C(O)c1ccc2c(c1)nc(Nc1cccc(Cl)c1)c1ccncc12 [silmitasertib]
Outline: as §1

[5] = compound: O=C1NC(=O)C(c2cnc3ccccn23)=C1c1cn2c3c(cc(F)cc13)CN(C(=O)N1CCCCC1)CC2
Outline: as §1

[6] = compound: c1cc(OCCN2CCCCC2)cc(-c2n[nH]c3ccc(-c4nnc[nH]4)cc23)c1
Outline: as §1

entospletinib = compound: c1cn2cc(-c3ccc4cn[nH]c4c3)nc(Nc3ccc(N4CCOCC4)cc3)c2n1 [entospletinib]
Outline: as §1

Measured: log2 fold change

PLK1 (UniProt P53350)
UniProt P53350, sequence (P53350 whole entry, looked up): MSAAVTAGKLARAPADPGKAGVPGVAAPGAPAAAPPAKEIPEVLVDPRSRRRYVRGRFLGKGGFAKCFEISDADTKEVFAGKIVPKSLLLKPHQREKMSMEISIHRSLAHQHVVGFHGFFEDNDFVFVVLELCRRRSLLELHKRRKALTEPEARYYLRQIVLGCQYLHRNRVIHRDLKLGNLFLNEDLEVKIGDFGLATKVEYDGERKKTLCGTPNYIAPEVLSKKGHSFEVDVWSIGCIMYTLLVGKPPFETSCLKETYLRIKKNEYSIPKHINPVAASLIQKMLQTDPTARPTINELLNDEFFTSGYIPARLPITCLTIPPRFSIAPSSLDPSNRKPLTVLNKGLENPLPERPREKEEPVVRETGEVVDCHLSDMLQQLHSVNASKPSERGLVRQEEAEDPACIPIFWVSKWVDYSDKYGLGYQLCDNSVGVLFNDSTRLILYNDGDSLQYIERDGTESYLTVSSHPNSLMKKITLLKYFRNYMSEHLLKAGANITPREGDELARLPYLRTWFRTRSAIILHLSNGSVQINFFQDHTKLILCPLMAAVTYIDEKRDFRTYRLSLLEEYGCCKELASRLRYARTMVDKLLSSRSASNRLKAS
active: [1] -0.399
inactive: [2] 0.033 | [3] -0.024 | [4] 0.005 | entinostat -0.005 | vorinostat 0.002 | citarinostat 0.019 | silmitasertib -0.135 | [5] 0.032 | [6] -0.103 | entospletinib -0.022

PTTG1 (UniProt O95997)
UniProt O95997, sequence (O95997 whole entry, looked up): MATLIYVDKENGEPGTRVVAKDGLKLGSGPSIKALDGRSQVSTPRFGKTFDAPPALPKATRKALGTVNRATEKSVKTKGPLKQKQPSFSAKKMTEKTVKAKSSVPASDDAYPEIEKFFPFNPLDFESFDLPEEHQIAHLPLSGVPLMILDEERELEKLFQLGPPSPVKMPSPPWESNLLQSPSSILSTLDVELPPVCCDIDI
inactive: [1] -0.006 | [2] -0.098 | [3] -0.015 | [4] -0.071 | entinostat 0.035 | vorinostat -0.043 | citarinostat 0.027 | silmitasertib -0.002 | [5] -0.023 | [6] -0.128 | entospletinib -0.027

PEA15 isoform 2 (UniProt Q15121)
UniProt Q15121, sequence (Q15121 whole entry, looked up): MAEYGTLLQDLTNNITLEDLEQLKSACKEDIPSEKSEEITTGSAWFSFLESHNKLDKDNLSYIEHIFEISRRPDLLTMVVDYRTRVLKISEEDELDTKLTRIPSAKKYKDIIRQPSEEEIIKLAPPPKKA
inactive: [1] 0.021 | [2] -0.118 | [3] -0.103 | [4] 0.016 | entinostat 0.075 | vorinostat -0.009 | citarinostat 0.049 | silmitasertib 0.045 | [5] -0.067 | [6] -0.209 | entospletinib 0.009

PHAX (UniProt Q9H814)
UniProt Q9H814, sequence (Q9H814 whole entry, looked up): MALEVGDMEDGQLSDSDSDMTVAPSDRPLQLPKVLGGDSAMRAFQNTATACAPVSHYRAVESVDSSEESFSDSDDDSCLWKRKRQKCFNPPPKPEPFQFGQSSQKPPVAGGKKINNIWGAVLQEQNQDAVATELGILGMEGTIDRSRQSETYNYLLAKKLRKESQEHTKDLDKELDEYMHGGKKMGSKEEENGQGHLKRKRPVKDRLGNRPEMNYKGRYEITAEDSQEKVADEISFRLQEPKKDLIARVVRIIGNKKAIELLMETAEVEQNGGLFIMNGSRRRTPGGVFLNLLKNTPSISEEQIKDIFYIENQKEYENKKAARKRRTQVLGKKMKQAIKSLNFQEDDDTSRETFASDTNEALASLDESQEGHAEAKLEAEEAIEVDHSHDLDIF
inactive: [1] 0.008 | [2] -0.084 | [3] -0.003 | [4] 0.013 | entinostat -0.022 | vorinostat -0.006 | citarinostat 0.041 | silmitasertib 0.092 | [5] 0.046 | [6] -0.029 | entospletinib -0.005

POGLUT1 (UniProt Q8NBL1)
inactive: [1] -0.043 | [2] -0.057 | [3] -0.008 | [4] -0.102 | entinostat -0.01 | vorinostat 0.112 | citarinostat -0.058 | silmitasertib 0 | [5] 0.019 | [6] -0.05 | entospletinib 0.06

PRKAG1 isoform 3 (UniProt P54619)
inactive: [1] -0.105 | [2] -0.033 | [3] -0.069 | [4] -0.045 | entinostat 0.017 | vorinostat 0.071 | citarinostat 0.04 | silmitasertib 0.016 | [5] -0.042 | [6] -0.091 | entospletinib -0.018

PUF60 (UniProt Q9UHX1)
UniProt Q9UHX1, sequence (Q9UHX1 whole entry, looked up): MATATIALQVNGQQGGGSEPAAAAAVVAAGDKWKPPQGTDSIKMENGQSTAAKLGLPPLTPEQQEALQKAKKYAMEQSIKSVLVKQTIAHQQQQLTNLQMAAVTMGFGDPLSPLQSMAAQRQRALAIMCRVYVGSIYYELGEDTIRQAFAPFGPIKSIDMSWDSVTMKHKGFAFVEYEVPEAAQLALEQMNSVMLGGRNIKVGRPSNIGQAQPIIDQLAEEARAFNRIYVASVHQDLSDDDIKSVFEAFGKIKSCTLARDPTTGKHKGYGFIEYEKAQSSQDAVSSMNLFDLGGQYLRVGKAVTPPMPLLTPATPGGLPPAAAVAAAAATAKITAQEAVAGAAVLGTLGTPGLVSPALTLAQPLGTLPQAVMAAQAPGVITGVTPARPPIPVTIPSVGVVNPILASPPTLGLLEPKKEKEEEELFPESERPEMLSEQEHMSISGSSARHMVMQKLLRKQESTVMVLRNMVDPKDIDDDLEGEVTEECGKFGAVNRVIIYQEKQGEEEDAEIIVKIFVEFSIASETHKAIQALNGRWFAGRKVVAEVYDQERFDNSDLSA
inactive: [1] -0.112 | [2] -0.029 | [3] -0.035 | [4] -0.132 | entinostat 0.049 | vorinostat 0.028 | citarinostat 0.079 | silmitasertib -0.098 | [5] -0.025 | [6] -0.092 | entospletinib -0.017

PPP1R12A (UniProt O14974)
inactive: [2] -0.358 | [3] -0.137 | [4] -0.012 | entinostat 0.041 | vorinostat 0.017 | citarinostat 0.078 | silmitasertib 0.051 | [5] -0.01 | [6] -0.369 | entospletinib -0.045
active: [1] -0.428

PSMD12 (UniProt O00232)
inactive: [1] -0.001 | [2] 0.019 | [3] -0.061 | [4] 0.05 | entinostat 0.001 | vorinostat 0.003 | citarinostat -0.012 | silmitasertib -0.024 | [5] 0.045 | [6] -0.09 | entospletinib 0.032

PSMC5 (UniProt P62195)
inactive: [1] 0.034 | [2] -0.001 | [3] 0.007 | [4] 0.054 | entinostat -0.021 | vorinostat -0.004 | citarinostat -0.021 | silmitasertib -0.005 | [5] 0.063 | [6] -0.075 | entospletinib 0.005

POMP (UniProt Q9Y244)
UniProt Q9Y244, sequence (Q9Y244 whole entry, looked up): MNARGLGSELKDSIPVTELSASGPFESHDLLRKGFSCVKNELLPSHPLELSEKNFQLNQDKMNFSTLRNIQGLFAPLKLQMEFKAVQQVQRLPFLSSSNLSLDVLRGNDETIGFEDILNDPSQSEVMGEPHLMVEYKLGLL
inactive: [1] 0.106 | [2] 0.039 | [3] -0.029 | [4] -0.024 | entinostat 0.05 | vorinostat -0.066 | citarinostat 0.026 | silmitasertib 0.022 | [5] -0.022 | [6] -0.01 | entospletinib -0.015

PHKA2 (UniProt P46019)
inactive: [1] 0.013 | [2] -0.112 | [3] -0.157 | [4] 0.005 | entinostat 0.13 | vorinostat 0.04 | citarinostat -0.046 | silmitasertib 0.001 | [5] -0.013 | [6] 0.065 | entospletinib -0.043

POLR3K (UniProt Q9Y2Y1)
UniProt Q9Y2Y1, sequence (Q9Y2Y1 whole entry, looked up): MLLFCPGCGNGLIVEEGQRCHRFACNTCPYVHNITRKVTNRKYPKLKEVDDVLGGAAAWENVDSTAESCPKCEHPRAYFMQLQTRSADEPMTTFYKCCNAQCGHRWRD
inactive: [1] 0.045 | [2] 0.007 | [3] 0.057 | [4] 0.057 | entinostat 0.009 | vorinostat -0.003 | citarinostat -0.025 | silmitasertib 0.013 | [5] -0.028 | [6] 0.025 | entospletinib 0.113

PSMD11 (UniProt O00231)
inactive: [1] 0.048 | [2] 0.04 | [3] -0.016 | [4] 0.061 | entinostat -0.012 | vorinostat 0.027 | citarinostat -0.001 | silmitasertib -0.028 | [5] 0.071 | [6] -0.092 | entospletinib 0.017

POLD3 (UniProt Q15054)
inactive: [1] 0.035 | [2] -0.143 | [3] -0.107 | [4] -0.108 | entinostat 0.134 | vorinostat -0.008 | citarinostat 0.003 | silmitasertib -0.022 | [5] -0.013 | [6] 0.109 | entospletinib -0.054

PTMA (UniProt P06454)
inactive: [1] 0.279 | [2] 0.2 | [3] 0.217 | [4] 0.157 | entinostat 0.052 | vorinostat -0.026 | citarinostat -0.018 | [5] 0.021 | [6] 0.099 | entospletinib 0.047
active: silmitasertib -0.628

PYGL (UniProt P06737)
UniProt P06737, sequence (P06737 whole entry, looked up): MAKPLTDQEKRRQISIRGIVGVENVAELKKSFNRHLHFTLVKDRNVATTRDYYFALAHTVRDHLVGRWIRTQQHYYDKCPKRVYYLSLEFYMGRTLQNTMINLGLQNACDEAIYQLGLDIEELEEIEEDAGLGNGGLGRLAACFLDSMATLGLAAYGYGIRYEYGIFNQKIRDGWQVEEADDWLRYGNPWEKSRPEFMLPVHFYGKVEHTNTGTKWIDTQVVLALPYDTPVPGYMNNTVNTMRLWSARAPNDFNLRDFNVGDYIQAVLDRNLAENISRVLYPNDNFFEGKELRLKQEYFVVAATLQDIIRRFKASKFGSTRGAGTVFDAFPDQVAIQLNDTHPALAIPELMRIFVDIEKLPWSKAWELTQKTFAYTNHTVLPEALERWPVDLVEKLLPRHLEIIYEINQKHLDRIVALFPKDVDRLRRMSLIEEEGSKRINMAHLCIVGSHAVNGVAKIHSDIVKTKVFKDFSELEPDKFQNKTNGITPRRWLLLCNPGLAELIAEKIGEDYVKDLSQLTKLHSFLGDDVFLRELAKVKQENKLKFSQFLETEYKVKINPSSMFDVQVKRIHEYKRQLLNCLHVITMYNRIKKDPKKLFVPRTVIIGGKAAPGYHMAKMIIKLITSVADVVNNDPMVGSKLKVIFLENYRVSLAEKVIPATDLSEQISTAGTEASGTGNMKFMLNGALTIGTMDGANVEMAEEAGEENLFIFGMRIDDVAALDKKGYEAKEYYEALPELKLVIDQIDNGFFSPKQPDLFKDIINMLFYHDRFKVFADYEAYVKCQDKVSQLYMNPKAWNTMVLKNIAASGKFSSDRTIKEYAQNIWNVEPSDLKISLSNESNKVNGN
inactive: [1] 0.135 | [2] 0.012 | [3] -0.023 | [4] 0.016 | entinostat 0.028 | vorinostat 0.01 | citarinostat 0.039 | silmitasertib 0.034 | [5] -0.043 | [6] -0.041 | entospletinib -0.088

PDE12 (UniProt Q6L8Q7)
inactive: [1] -0.036 | [2] 0.07 | [3] -0.069 | [4] -0.008 | entinostat 0.017 | vorinostat -0.003 | citarinostat 0.044 | silmitasertib -0.014 | [5] -0.089 | [6] 0.047 | entospletinib -0.033

PGGT1B (UniProt P53609)
inactive: [1] -0.048 | [2] -0.014 | [3] -0.062 | [4] -0.021 | entinostat -0.047 | vorinostat -0.046 | citarinostat 0.038 | silmitasertib 0.021 | [5] 0.02 | [6] -0.042 | entospletinib -0.037

PUM1 isoform 3 (UniProt Q14671)
inactive: [1] 0 | [2] -0.032 | [3] -0.082 | [4] -0.015 | entinostat 0.034 | vorinostat 0.108 | citarinostat -0.008 | silmitasertib 0.01 | [5] -0.028 | [6] -0.007 | entospletinib 0.045

PLEKHM2 (UniProt Q8IWE5)
UniProt Q8IWE5, sequence (Q8IWE5 whole entry, looked up): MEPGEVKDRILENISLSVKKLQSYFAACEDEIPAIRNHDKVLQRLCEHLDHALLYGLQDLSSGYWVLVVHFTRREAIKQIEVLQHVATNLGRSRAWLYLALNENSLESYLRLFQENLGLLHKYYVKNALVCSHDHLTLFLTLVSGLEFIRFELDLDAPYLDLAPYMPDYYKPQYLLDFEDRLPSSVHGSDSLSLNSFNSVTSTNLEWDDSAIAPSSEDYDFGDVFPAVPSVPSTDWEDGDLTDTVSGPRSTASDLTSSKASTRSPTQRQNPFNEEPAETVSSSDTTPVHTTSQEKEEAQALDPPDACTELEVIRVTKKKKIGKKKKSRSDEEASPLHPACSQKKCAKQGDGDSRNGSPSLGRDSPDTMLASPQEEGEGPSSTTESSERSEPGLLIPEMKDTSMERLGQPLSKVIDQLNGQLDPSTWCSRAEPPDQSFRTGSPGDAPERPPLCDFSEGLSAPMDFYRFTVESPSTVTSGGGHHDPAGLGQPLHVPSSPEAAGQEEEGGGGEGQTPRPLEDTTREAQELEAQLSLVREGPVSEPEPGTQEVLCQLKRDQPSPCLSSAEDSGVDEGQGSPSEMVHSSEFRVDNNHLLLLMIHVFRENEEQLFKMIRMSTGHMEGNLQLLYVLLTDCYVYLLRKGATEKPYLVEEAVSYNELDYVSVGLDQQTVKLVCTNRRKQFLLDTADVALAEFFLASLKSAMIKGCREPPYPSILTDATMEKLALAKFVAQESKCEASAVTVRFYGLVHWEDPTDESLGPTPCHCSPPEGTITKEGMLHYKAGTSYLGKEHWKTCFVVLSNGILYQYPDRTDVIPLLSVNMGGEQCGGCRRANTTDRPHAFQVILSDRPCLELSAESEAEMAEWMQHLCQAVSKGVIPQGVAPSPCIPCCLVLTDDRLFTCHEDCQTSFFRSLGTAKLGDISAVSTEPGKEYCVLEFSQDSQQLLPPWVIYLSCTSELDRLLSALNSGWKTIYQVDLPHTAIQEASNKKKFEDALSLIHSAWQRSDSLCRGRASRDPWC
inactive: [1] 0.01 | [2] -0.102 | [4] -0.107 | entinostat 0.024 | vorinostat 0.072 | citarinostat 0.109 | silmitasertib -0.058 | [5] -0.009 | [6] -0.125 | entospletinib -0.051
active: [3] -0.315

PLBD1 (UniProt Q6P4A8)
inactive: [1] 0.008 | [2] -0.061 | [3] -0.076 | [4] -0.039 | entinostat 0.008 | vorinostat -0.038 | citarinostat -0.018 | silmitasertib 0.003 | [5] -0.027 | [6] 0.409 | entospletinib 0.011

PPM1G (UniProt O15355)
inactive: [1] -0.147 | [2] -0.086 | [3] -0.018 | [4] -0.181 | entinostat 0.017 | vorinostat 0.079 | citarinostat 0.033 | silmitasertib 0.031 | [5] -0.114 | [6] -0.102 | entospletinib 0.094

PSMD2 (UniProt Q13200)
inactive: [1] -0.018 | [2] 0.012 | [3] 0.005 | [4] 0.038 | entinostat -0.024 | vorinostat 0.01 | citarinostat -0.006 | silmitasertib -0.018 | [5] 0.03 | [6] -0.082 | entospletinib -0.002

PML (UniProt P29590)
inactive: [1] 0.021 | [2] -0.027 | [3] -0.029 | [4] 0.015 | entinostat -0.002 | vorinostat -0.059 | citarinostat 0.019 | silmitasertib 0.088 | [5] 0.002 | [6] -0.042 | entospletinib 0.073

POLR2M (UniProt P0CAP2)
UniProt P0CAP2, sequence (P0CAP2 whole entry, looked up): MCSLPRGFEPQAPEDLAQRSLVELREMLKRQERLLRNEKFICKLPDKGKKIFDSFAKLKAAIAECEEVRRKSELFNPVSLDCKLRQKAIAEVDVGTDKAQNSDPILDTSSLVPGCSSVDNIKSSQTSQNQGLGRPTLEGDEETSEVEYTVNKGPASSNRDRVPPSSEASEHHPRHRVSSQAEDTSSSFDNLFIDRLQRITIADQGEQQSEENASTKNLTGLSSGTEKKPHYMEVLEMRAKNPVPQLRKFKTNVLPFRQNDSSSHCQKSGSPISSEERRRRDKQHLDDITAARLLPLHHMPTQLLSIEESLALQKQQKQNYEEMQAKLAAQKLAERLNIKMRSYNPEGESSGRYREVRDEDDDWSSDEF
inactive: [1] -0.03 | [2] 0.035 | [3] -0.045 | [4] -0.085 | entinostat -0.032 | vorinostat -0.091 | citarinostat -0.019 | silmitasertib 0.043 | [5] 0.009 | [6] -0.008 | entospletinib -0.059

PAK4 (UniProt O96013)
UniProt O96013, sequence (O96013 whole entry, looked up): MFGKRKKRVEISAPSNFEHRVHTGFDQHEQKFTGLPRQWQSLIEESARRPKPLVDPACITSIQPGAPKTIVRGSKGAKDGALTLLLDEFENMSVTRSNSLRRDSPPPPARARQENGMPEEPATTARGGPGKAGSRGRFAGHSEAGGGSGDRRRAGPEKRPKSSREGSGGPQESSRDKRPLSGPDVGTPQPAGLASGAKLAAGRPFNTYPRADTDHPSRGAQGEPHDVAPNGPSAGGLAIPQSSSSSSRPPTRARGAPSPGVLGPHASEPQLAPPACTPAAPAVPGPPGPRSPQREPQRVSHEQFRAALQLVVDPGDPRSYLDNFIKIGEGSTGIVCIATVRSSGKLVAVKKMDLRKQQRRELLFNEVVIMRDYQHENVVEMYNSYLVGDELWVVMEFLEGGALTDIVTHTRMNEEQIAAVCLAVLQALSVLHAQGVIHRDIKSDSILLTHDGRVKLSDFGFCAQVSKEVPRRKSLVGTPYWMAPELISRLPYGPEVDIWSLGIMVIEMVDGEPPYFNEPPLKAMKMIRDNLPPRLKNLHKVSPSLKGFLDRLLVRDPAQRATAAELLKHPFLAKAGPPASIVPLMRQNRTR
active: [2] 0.388
inactive: [1] 0.048 | [3] 0.015 | [4] -0.038 | entinostat -0.083 | vorinostat 0.01 | citarinostat 0.003 | silmitasertib 0.041 | [5] 0.017 | [6] -0.039 | entospletinib -0.002
